# Bioassay records from PubChem BioAssay.
# JMJD2A Tudor: inhibitors of human JMJD2A Tudor domain. O75164. AlphaScreen JMJD2A-Tudor / H3K4me3 peptide binding. Potency, µM (top dose mostly 114 µM), inactives show at the highest dose activity change, negative = inhibition, most hits filed as inhibitors. 4.4% of 390,000 active; further: potency means the concentration at half of the fitted maximal effect; on the % scale 0 is the no-effect control and ±100 the full control effect; nearly all actives have a fitted effect of over 50% in size
# BAZ2B inh: inhibitors of human BAZ2B bromodomain. 4.4% of 360,000 active. Potency, µM (titrated, usually from 114 µM), for inactives: at the top dose activity change, negative = inhibition, hits mostly inhibitors. AID 504333. AlphaScreen BAZ2B-H3K14Ac peptide displacement; further: potency means the concentration at half of the fitted maximal effect; on the % scale 0 is the no-effect control and ±100 the full control effect; nearly all actives have a fitted effect of over 60% in size
#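 In this displacement format the biotinylated H3(5-23) peptide acetylated at Lys14 serves as ligand at 50 nM, with BAZ2B at 50 nM in PBS pH 7.4 containing 0.01% Tween-20. Donor and acceptor beads are 10 ug/mL final.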
# Six1-Eya2 blk: blocks human Six1 binding to Eya2; Q15475+O00167; AlphaScreen GST-Six1/His-Eya2 binding, biochemical; hits give low values; 0.56% of 360,000 active; AID 651725; activity change, % (no concentration beside the values); in the data active means activity change below about -65%; inconclusive means mostly about -30% to -63%; further: on the % scale 0 is the no-effect control and ±100 the full control effect
#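 GST-Six1 + His-Eya2 (5X stock: 250/500 nM); Tris pH 8.0, 300 mM NaCl, 0.05% BSA, 0.02% Tween 20; GSH donor/Ni acceptor beads; 1 h 37 °C dark; AlphaScreen readout.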
# CtBP-E1A inh: CtBP/E1A binding inhibition | AlphaScreen GST-E1A/His-CtBP binding, 1536-well; hits give low values | activity change, % (test concentration not listed) | 0.49% of 340,000 active | AID 651724; in the data active means activity change below about -65%; inconclusive means mostly about -30% to -63%; further: on the % scale 0 is the no-effect control and ±100 the full control effect
#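 Homogeneous bead-based format: GST-tagged E1A captured on glutathione donor beads, His-tagged CtBP on nickel acceptor beads; compounds precede bead addition by 2 h at 37 °C.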
# G9a inh: inhibitors of human histone lysine methyltransferase G9a; Q96KQ7; G9a H3K9 monomethylation, AlphaScreen, 2 h; Potency, µM (top dose mostly 102 µM), without a hit: at the highest dose activity, negative = inhibition, actives largely listed as inhibitors; 8.8% of 350,000 active; AID 504332; further: potency means the concentration at half of the fitted maximal effect; on the % scale 0 is the no-effect control and ±100 the full control effect; nearly all actives have a fitted effect of over 75% in size
#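 G9a (20 nM) preincubated 15 min RT with compounds, then 500 nM biotinylated H3K9 peptide and 20 uM SAM added; 2 h RT reaction. Monomethyl-H3K9 product detected by AlphaScreen with anti-H3K9me1 antibody, streptavidin donor and anti-rabbit IgG acceptor beads.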
# HP1b chromo inh: HP1-beta chromodomain-methylated histone interaction inhibition; AID 540317; Potency, µM (series often up to 114 µM), for inactives: at the highest dose activity change, negative = inhibition, actives largely listed as inhibitors; 0.56% of 390,000 active; AlphaScreen HP1-beta / biotin-H3K9me3 peptide binding; further: potency means the concentration at half of the fitted maximal effect; nearly all actives have a fitted effect of over 70% in size
#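 Compound inhibition of the preformed complex between 50 nM HP1-beta and 50 nM biotinylated H3K9me3 peptide was read by AlphaScreen. Buffer was PBS pH 7.4 with 0.01% Tween-20. Incubations ran 30 min at room temperature, with 10 ug/mL donor/acceptor beads.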
# Numbers without * were called inactive; ? = inconclusive; nt = not tested or not shown; ! = a repeat was not active; [ ] = another dose, or the depositor's remark. This is a sample that favours compounds with a hit; in the whole collection about 10% have one here. Unless noted, the call rests on the fitted dose curve; in most records, active means well fitted inhibition curve with a large enough effect; inconclusive means small, poorly fitted or top-dose-only effect; inactive means no such curve, though single readings can be large or run the other way.
SMILES,JMJD2A Tudor,BAZ2B inh,Six1-Eya2 blk,CtBP-E1A inh,G9a inh,HP1b chromo inh
CN(C)c1ccc(/C=N/NC(=O)c2sccc2-n2cccc2)cc1,-17%,-24%,-5,21,28µM*,17%
COC(=O)c1ccc(C(=O)OC)c(NC(=O)N2CC3CCCN3c3ccccc32)c1 (stereo not given),?,25µM*,nt,nt,14µM*,-17%
C=CCN1C(=O)C(O)(CC(=O)c2ccc(-n3cccc3)cc2)c2ccccc21 (stereo not given),?,50µM*,-9,-2,?,?
O=C(Nc1ncccc1O)c1ccc(NS(=O)(=O)c2ccc3[nH]c(=O)[nH]c3c2)cc1,-22%,79µM*,?,?,71µM*,-4%
COc1ccc(Cn2nnnc2C(c2ccccn2)N2CCN(c3ccc(O)cc3)CC2)cc1 (stereo not given),32µM*,nt,nt,nt,nt,?
Cc1csc(SCC(=O)NC(=O)NC2CCCC2)n1,-15%,-6%,17,1,45µM*,36%
CCN(CCCNC(=O)CCc1nc(-c2ccc(C)cc2)no1)c1cccc(C)c1,-26%[11.4 µM],?,-26,?,45µM*,?
Cc1cc(C)c(NC(=O)CN2c3ccccc3S(=O)(=O)c3ccccc32)c(C)c1,-27%,0%,nt,nt,10%[59 µM],85%
N=C1/C(=C\c2ccc(OC(=O)c3ccco3)cc2)C(=O)N=C2SC(N3CCCCC3)=NN12,?,?,-5,?,13%,15%
O=c1cc(CN2CCN(S(=O)(=O)c3ccccc3)CC2)nc2sccn12,-6%,-21%,1,5,-10%[59 µM],44%
NC1(C(=O)O)C[C@@H](C(=O)O)[C@H](C(=O)O)C1,nt,nt,nt,nt,22%[59 µM],nt
COc1cc(/C=C2\C(=N)N3N=C(S(C)(=O)=O)SC3=NC2=O)ccc1OC(=O)c1cccs1,-4%,56µM*,?,nt,-25%,31%
O=C(Nc1nc2ccsc2c(=O)s1)c1ccco1,35µM*,?,-12,-5,40µM*,?
O=C(Nc1cccc(C(=O)O)c1)Nc1ccccc1Cl,1%,-3%,3,1,-5%,36%
COc1ccc(CNC(=S)Nc2ccc3nc(N4CCN(C)CC4)cc(C)c3c2)cc1,?,?,-14,-21,45µM*,-10%
Cc1cc(C)cc(NC(=O)[C@H](NC(=O)[C@@H]2Cc3ccccc3CN2)c2ccccc2)c1,-15%,-26%,-11,-4,79µM*,15%
Cc1cc(C)nc(S/C=C/C(=O)c2ccccc2F)n1,?,-17%,19,0,14µM*,37%
O=C(O)c1c[nH]c2ccc(S(=O)(=O)N3CCN(c4ccc(F)cc4)CC3)cc2c1=O,?,?,-1,-6,?,16%
O=C(NC1CCN(C(=S)NCCc2ccccc2)CC1)C1CC1,-5%,?,-8,nt,10µM*,70%
Cc1ccc(S(=O)(=O)N(Cc2ccccc2)Cc2ccco2)cc1,5%,43%,16,14,22%[0.0925 µM],73%
CC(C)CC(=O)Nc1ccc2nc(SCC(=O)N3CCc4ccccc43)sc2c1,-25%,4%,nt,nt,1%[59 µM],21%
Cc1cccc(-c2noc(CCC(=O)NCCc3ccccc3)n2)c1,-11%,15%,8,0,9%,54%
C/C(N)=C(/C#N)C(=O)COC(=O)CNS(=O)(=O)c1c(F)cccc1F,-14%,-17%,7,nt,-17%,17%
FC(F)(F)Oc1ccccc1C(c1nnnn1C1CCCC1)N1CCN(C/C=C/c2ccccc2)CC1 (stereo not given),nt,nt,-8,-10,nt,nt
CC(C)(C)n1nnnc1C(c1ccncc1)N1CCN(c2ccc(O)cc2)CC1 (stereo not given),45µM*,-10%,17,48,?,?
Cc1ccc2c(c1)c1c3n2CCCN(Cc2ccccc2)C3CCC1 (stereo not given),?,10µM*,-3,3,13µM*,?
COC(=O)[C@@]12C[C@@H](CC(=O)NCC34CC5CC(CC(C5)C3)C4)C(=O)N(Cc3ccco3)C1=CCC(C)(C)C2,nt,nt,-3,-3,nt,nt
CC(=O)c1c(C)[nH]c(C(=O)CSc2nnc(-c3ccc(Cl)cc3)n2CC2CCCO2)c1C (stereo not given),79µM*,-10%,-2,-15,50µM*,9%
